Where “and” joins values, the source holds several entries; their conditions need not be identical. Identical values can stand only once. Out of some 5,500 compounds screened, about 2,000 (36%) were called active. Not shown: some 18% with an inconclusive outcome. Cut-off read from the data, not from the text of the source: active = normalized growth mostly below about 0.91 (no sharp cut-off); inconclusive = no clear call, values can overlap the other calls; inactive = mostly above about 0.92. The list shows a part of the results.
Test: chemical genetic growth profiling, strain panel (AID 1159580);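 note: tested at 20 µM; growth read once vehicle control cultures reached saturation at 30 °C; 1 = growth at the plate median or of vehicle wells; lower values mean less growth of the strain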
Settings: S. cerevisiae deletion strains, growth OD

Measured: normalized growth

O=c1oc2ccccc2c(O)c1Cc1c(O)c2ccccc2oc1=O
inactive: locus YAL013W, strain DEP1, stronger effect = lower value 1.01 | locus YAL021C, strain ccr4, stronger effect = lower value 0.977 | locus YAL026C, strain drs2, stronger effect = lower value 1.03 | locus YAL030W, strain snc1, stronger effect = lower value 1.02 | locus YBL061C, strain skt5, stronger effect = lower value 1.02 | locus YBR009C, strain hhf1, stronger effect = lower value 1.01 | locus YBR021W, strain FUR4, stronger effect = lower value 1.01 | locus YBR023C, strain chs3, stronger effect = lower value 1.01 | locus YBR171W, strain sec66, stronger effect = lower value 1.01 | locus YBR229C, strain ROT2, stronger effect = lower value 0.998 | locus YBR231C, strain swc5, stronger effect = lower value 1.02 | locus YBR279W, strain paf1, stronger effect = lower value 1 | locus YCL011C, strain gbp2, stronger effect = lower value 1.02 | locus YCL016C, strain dcc1, stronger effect = lower value 1 | locus YCL029C, strain bik1, stronger effect = lower value 0.968 | locus YCL069W, strain vba3, stronger effect = lower value 1.02 | locus YCR088W, strain abp1, stronger effect = lower value 1.02 | locus YDL005C, strain med2, stronger effect = lower value 1.04 | locus YDL035C, strain GPR1, stronger effect = lower value 1.04 | locus YDL040C, strain nat1, stronger effect = lower value 1.03 | locus YDL074C, strain BRE1, stronger effect = lower value 1.02 | locus YDL101C, strain DUN1, stronger effect = lower value 1.01 | locus YDL185W, strain tfp1, stronger effect = lower value 0.962 | locus YDL192W, strain arf1, stronger effect = lower value 0.962 | locus YDR001C, strain nth1, stronger effect = lower value 1 | locus YDR069C, strain doa4, stronger effect = lower value 0.994 | locus YDR101C, strain arx1, stronger effect = lower value 0.984 | locus YDR137W, strain rgp1, stronger effect = lower value 1.03 | locus YDR159W, strain sac3, stronger effect = lower value 0.936 | locus YDR162C, strain NBP2, stronger effect = lower value 1.01 | locus YDR195W, strain ref2 1.01 | locus YDR297W, strain sur2, stronger effect = lower value 1.01 | locus YDR318W, strain mcm21, stronger effect = lower value 0.979 | locus YDR334W, strain swr1, stronger effect = lower value 1.04 | locus YDR335W, strain msn5, stronger effect = lower value 1.02 | locus YDR388W, stronger effect = lower value 0.959 | locus YDR392W, strain spt3, stronger effect = lower value 0.919 | locus YDR502C, strain sam2, stronger effect = lower value 0.982 | locus YEL003W, strain gim4, stronger effect = lower value 1.02 | locus YEL037C, strain rad23, stronger effect = lower value 1.03 | locus YEL061C, strain CIN8 (second series), stronger effect = lower value 1.03 | locus YEL061C, strain CIN8, stronger effect = lower value 0.993 | locus YER015W, strain faa2, stronger effect = lower value 1.01 | locus YER016W, strain bim1, stronger effect = lower value 1.01 | locus YER110C, stronger effect = lower value 0.96 | locus YER111C, strain swi4, stronger effect = lower value 1.01 | locus YER155C, strain BEM2 (second series), stronger effect = lower value 1.02 | locus YER155C, strain BEM2, stronger effect = lower value 0.984 | locus YER167W, strain BCK2, stronger effect = lower value 1.01 | locus YFR010W, strain ubp6, stronger effect = lower value 1.02 | locus YGL078C, strain dbp3, stronger effect = lower value 0.952 | locus YGL086W, strain mad1, stronger effect = lower value 0.996 | locus YGL167C, strain pmr1, stronger effect = lower value 1.01 | locus YGL173C, strain kem1, stronger effect = lower value 1.01 | locus YGL227W, strain vid30, stronger effect = lower value 1 | locus YGL240W, strain doc1, stronger effect = lower value 0.984 | locus YGL248W, strain PDE1, stronger effect = lower value 1.01 | locus YGL253W, strain hxk2, stronger effect = lower value 1.02 | locus YGR078C, strain PAC10, stronger effect = lower value 1.01 | locus YGR135W, strain pre9, stronger effect = lower value 0.959 | locus YGR229C, strain SMI1, stronger effect = lower value 1.02 | locus YGR252W, strain gcn5, stronger effect = lower value 0.95 | locus YHR013C, strain ard1, stronger effect = lower value 1 | locus YHR027C, strain rpn1, stronger effect = lower value 1.01 | locus YHR030C, strain SLT2, stronger effect = lower value 0.993 and 0.907 | locus YHR079C, strain IRE1 (second series), stronger effect = lower value 0.963 | locus YHR079C, strain IRE1, stronger effect = lower value 0.917 | locus YHR094C, strain hxt1, stronger effect = lower value 0.96 | locus YHR129C, strain ARP1, stronger effect = lower value 0.991 | locus YHR142W, strain chs7, stronger effect = lower value 1.08 | locus YHR200W, strain rpn10, stronger effect = lower value 0.98 | locus YIL066C, strain RNR3, stronger effect = lower value 1 | locus YIL073C, strain SPO22, stronger effect = lower value 0.979 | locus YIL125W, strain kgd1, stronger effect = lower value 0.959 | locus YIR030C, strain dcg1, stronger effect = lower value 0.96 | locus YJL092W, strain hpr5, stronger effect = lower value 1.01 | locus YJL095W, strain BCK1 (second series), stronger effect = lower value 1.01 | locus YJL095W, strain BCK1, stronger effect = lower value 0.989 and 0.898 | locus YJL115W, strain asf1, stronger effect = lower value 1.01 | locus YJL129C, strain trk1, stronger effect = lower value 1 | locus YJL134W, strain LCB3, stronger effect = lower value 0.987 | locus YJL154C, strain vps35, stronger effect = lower value 1.02 | locus YJL164C, strain tpk1, stronger effect = lower value 1.03 | locus YJL166W, strain qcr8, stronger effect = lower value 0.995 | locus YJL168C, strain set2, stronger effect = lower value 0.953 | locus YJL187C, strain SWE1 (second series), stronger effect = lower value 1 | locus YJL187C, strain SWE1, stronger effect = lower value 0.991 | locus YJR043C, strain POL32, stronger effect = lower value 1.02

— PubChem BioAssay AID1159580 (chemical genetic matrix, 2015)
